Hit rate of the full screen: of about 400,000 compounds, about 2,100 (0.53%) were called active. Another 14% or so got no clear call; they are omitted. The rule behind the calls is not given here. The sample as a whole holds a higher share of actives than the screen did.
biological target: Ataxin-2 (Homo sapiens) (UniProt Q99700); assay: qHTS for Inhibitors of ATXN expression.; type: functional
Sequence (Q99700 whole entry): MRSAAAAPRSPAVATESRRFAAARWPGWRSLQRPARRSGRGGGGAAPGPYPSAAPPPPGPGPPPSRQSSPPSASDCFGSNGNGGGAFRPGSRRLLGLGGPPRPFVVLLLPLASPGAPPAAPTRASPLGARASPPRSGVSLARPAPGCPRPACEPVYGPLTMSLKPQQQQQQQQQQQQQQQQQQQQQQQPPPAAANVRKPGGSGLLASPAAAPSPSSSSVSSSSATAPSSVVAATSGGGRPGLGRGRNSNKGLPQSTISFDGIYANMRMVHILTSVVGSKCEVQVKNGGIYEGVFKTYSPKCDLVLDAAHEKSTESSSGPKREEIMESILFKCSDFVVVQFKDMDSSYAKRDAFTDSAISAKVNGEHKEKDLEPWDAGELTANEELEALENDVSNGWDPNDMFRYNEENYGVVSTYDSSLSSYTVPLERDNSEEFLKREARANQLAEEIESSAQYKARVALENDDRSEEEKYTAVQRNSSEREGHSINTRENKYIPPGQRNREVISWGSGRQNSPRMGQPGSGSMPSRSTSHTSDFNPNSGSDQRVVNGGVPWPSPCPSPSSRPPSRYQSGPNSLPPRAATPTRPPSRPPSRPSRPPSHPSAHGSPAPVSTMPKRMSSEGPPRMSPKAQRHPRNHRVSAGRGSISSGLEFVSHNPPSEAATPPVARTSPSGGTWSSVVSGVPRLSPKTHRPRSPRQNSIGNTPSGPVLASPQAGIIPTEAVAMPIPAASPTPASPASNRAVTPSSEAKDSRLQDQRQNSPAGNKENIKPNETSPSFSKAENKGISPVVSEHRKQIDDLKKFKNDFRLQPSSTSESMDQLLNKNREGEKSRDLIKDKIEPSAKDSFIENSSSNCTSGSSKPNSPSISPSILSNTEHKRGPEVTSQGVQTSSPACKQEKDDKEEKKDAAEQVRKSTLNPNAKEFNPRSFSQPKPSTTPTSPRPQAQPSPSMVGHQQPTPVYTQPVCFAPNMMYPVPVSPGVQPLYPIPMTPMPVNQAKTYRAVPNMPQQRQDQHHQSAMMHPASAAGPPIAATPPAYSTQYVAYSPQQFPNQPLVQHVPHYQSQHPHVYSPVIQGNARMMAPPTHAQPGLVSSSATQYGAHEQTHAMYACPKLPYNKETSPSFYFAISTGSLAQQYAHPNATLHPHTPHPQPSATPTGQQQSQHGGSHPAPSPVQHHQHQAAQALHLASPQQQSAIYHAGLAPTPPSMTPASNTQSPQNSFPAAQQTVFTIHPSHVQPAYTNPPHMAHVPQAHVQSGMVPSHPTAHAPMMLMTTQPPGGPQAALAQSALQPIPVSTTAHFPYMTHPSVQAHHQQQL

| SMILES | Potency |
| --- | --- |
| COc1ccc(N2CCN(CC(=O)NC(=O)NC(C)(C)C)CC2)cc1 | inactive |
| Cc1nc(NC(=O)/C=C/c2ccccc2)sc1C(=O)Nc1ccc(Cl)cc1 | 39.8 µM (active) |
| Cc1cc(Sc2ccc([N+](=O)[O-])cn2)ccc1Br | inactive |
| CCOC(=O)c1cc2c(=O)n3ccccc3nc2n(Cc2ccco2)/c1=N/C(=O)c1cccnc1 | inactive |
| O=C(Nc1cc2c(=O)n(-c3ccc(Oc4ccccc4)cc3)ccc2oc1=O)c1ccccc1 | inactive |
| CC1CC(C)CN(C(=O)CCc2ccccc2)C1 (configuration not stated) | inactive |
| CC(=O)OCCCNc1cc(Sc2nc3ccccc3s2)c2nonc2c1[N+](=O)[O-] | 12.6 µM (active) |
| O=C(Nc1ccc(Nc2ccncc2)cc1)c1ccc(Nc2ccnc3ccc([N+](=O)[O-])cc23)cc1[N+](=O)[O-] | 39.8 µM (active) |
| COc1cccc(NC(=O)c2sc3nc(C)c(C(=O)Nc4ccc(C)cc4C)c(-c4ccc(Br)cc4)c3c2N)c1 | inactive |
| Cc1ccc(Sc2ccc(NC(=O)CCl)cc2)c(C)c1 | 39.8 µM (active) |
| CCOC(=O)CSC1=NC(=O)/C(=C\c2ccc(OC(C)=O)cc2)S1 | 28.2 µM (active) |
| CCOC(=O)c1cc2c(=O)n3ccccc3nc2n(Cc2ccco2)/c1=N\C(=O)c1ccc(C)c(C)c1 | inactive |
| CCSc1nnc2nc3c(c(O)n12)C1(CCCC1)Cc1ccccc1-3 | inactive |
| O=C(CN1C(=O)COc2ccc(S(=O)(=O)NC3CCCC3)cc21)Nc1ccc(Cl)cc1 | 44.7 µM (active) |
| COC(=O)c1[nH]c2ccc(Br)cc2c1NC(=O)C(C)N1CCN(C2CCCCC2)CC1 (configuration not stated) | 39.8 µM (active) |
| COc1cc(/C=C(\C#N)c2nc3ccccc3[nH]2)cc(Cl)c1OCc1ccccc1Cl | inactive |
| COc1cc(/C=C/C=C2/CC/C(=C/C=C/c3ccc(O)c(OC)c3)C2=O)ccc1O | 13.4 µM (active) |
| Cc1ccc2nc(N3CCN(CCO)CC3)nc(-c3ccccc3)c2c1 | inactive |
| CN(Cc1ccc(Cl)cc1)C(=O)CCl | 35.5 µM (active) |
| O=C1[C@H](Oc2ccccc2)[C@@H](c2ccccc2)N1c1ccncc1 | 28.2 µM (active) |
| c1ccc(-c2cn3nc(-c4ccccc4)c(-c4ccccc4)nc3n2)cc1 | inactive |
| O=C1Nc2cc(C(=O)N3CCOCC3)ccc2S/C1=C/c1ccccc1F | inactive |

| SMILES | Potency |
| --- | --- |
| C=C(C)CN=C(S)NN=C1c2ccccc2-c2ccccc21 | inactive |
| O=C(C1CCCO1)N(c1ccc(F)cc1)C1C=CS(=O)(=O)C1 (configuration not stated) | inactive |
| C=CCNC(=O)c1c(N)n(-c2cccc(S(N)(=O)=O)c2)c2nc3ccccc3nc12 | inactive |
| COc1ccc(N(CC(=O)Nc2ccccc2Cl)S(=O)(=O)c2ccc(C)cc2)cc1OC | inactive |
| O=C(COC(=O)/C=C/c1ccc(Br)o1)NC1CCCCC1 | inactive |
| CCOc1ncccc1C(=O)OCC(=O)NC(=O)NC(C)C | inactive |
| COc1ccc2cc3cc(C(=O)Nc4ccc5c(c4)OCO5)oc3nc2c1 | 22.4 µM (active) |
| N=C1NC(=O)/C(=C/c2ccc(Br)cc2)S1 | inactive |
| Cc1ccc(O)c(NN=C2C(=O)CC(C)(C)CC2=O)c1 | 20 µM (active) |
| O=C(OCCOc1cccc(Cl)c1)c1ccc2ncsc2c1 | inactive |
| N=c1n(Cc2ccccc2)c2ccccc2n1CC(O)COc1ccc(Cl)cc1Cl (configuration not stated) | 37.7 µM (active) |
| O=C(CN1C(=O)NC2(CCCC2)C1=O)Nc1nc(-c2ccccc2)cs1 | inactive |
| COc1cccc(CNC(=O)CCCc2nnc3n(C)c(=O)c4sccc4n23)c1 | inactive |
| COC(=O)Cc1c(C)c2ccc(O)c(CNCc3ccc(OC)c(OC)c3)c2oc1=O | inactive |
| CN(C)/C=N/C(=S)Nc1cc(Cl)cc(Cl)c1 | inactive |
| CCOC(=O)c1c(C)[nH]c(C(=O)N(C)CC(=O)Nc2ccc(OCC)c(OCC)c2)c1C | inactive |
| O=C(c1ccccn1)N(c1ccccc1)C1(C(=O)NC2CCCCC2)CCCCC1 | inactive |
| COc1cccc(NC(=O)CSc2c3c(nc4ccccc24)CCCC3)c1 | 35.5 µM (active) |
| COc1ccc2nc(N3CCCC(O)C3)c(C#N)cc2c1 (configuration not stated) | inactive |
| COc1ccc(CNCc2c(O)c(Cl)cc3c(C)c(C)c(=O)oc23)c(OC)c1 | inactive |
| C[C@H](NC(=O)c1[nH]cnc1C(=O)Nc1ccc(CNC(=O)OC(C)(C)C)cc1)C(=O)OCc1ccccc1 | 39.8 µM (active) |
| c1ccc(COc2ccccc2CNC23CC4CC(CC(C4)C2)C3)cc1 | 20 µM (active) |

| SMILES | Potency |
| --- | --- |
| Cc1ccc(C(=O)OCn2ncc(Cl)c(Cl)c2=O)cc1 | 20 µM (active) |
| Cc1ccc(-n2c(C)cc(/C=N/NC(=O)Cn3c4ccccc4c(=O)c4ccccc43)c2C)cc1 | inactive |
| CCOC(=O)Cc1csc(NC(=O)c2ccc3ncsc3c2)n1 | 35.5 µM (active) |
| O=C(NN=C1CCCC1)NC1CCCCC1 | inactive |
| CN(C(=O)CSc1nc2ccc(NC(=O)c3ccco3)cc2s1)c1ccccc1 | 39.8 µM (active) |
| O=C(CO)N/N=C/c1c2ccccc2cc2ccccc12 | inactive |
| CC1=CC(=C(C#N)c2nc3ccccc3s2)C=C(C)N1CC1CCCO1 (configuration not stated) | inactive |
| CC(C)(O)C#Cc1ncc(C(F)(F)F)cc1Cl | inactive |
| CN(C)CCNC(=O)c1cccc(-c2cnc3c(NC=O)cc(-c4cccc(F)c4)cn23)c1 | 31.6 µM (active) |
| O=C(CNC(=O)c1ccccc1F)NCc1ccccn1 | inactive |
| COCc1cc(C)nc2sc(C(=O)Nc3ccccc3OC)c(N)c12 | inactive |
| O=C(COc1ccccc1Br)NCCC1=CCCCC1 | inactive |
| Cc1cc(C)c2sc(N(CCCN(C)C)C(=O)c3ccc(S(=O)(=O)N(C)C4CCCCC4)cc3)nc2c1 | 35.5 µM (active) |
| O=C(CCl)N1CCN2C(=O)c3ccccc3C12c1ccc(Cl)cc1 (configuration not stated) | 21.2 µM (active) |
| CCOC(=O)CC1(C)c2nc(NC(C)=O)sc2Cc2sc(NC(C)=O)nc21 | inactive |
| CC(C)CC1C(=O)N(Cc2cn(CCC3OCCO3)nn2)CCS(=O)(=O)N1Cc1ccc(-c2ccc(Cl)c(Cl)c2)cc1 (configuration not stated) | 39.8 µM (active) |
| Nc1cccc2c1C(=O)N(CCOc1ccc(F)cc1)C2=O | inactive |
| Cc1ccc2nc(N3CCN(C=O)CC3)nc(-c3ccccc3)c2c1 | inactive |
| Cc1sc(NC(=O)/C=C/c2ccco2)c(C(=O)OC(C)C)c1C | inactive |
| COc1ccc(-c2ccc3c(N)c(C(=O)Nc4cc(F)ccc4C)sc3n2)cc1 | inactive |
| CC(=O)c1ccc(NC(=O)COC(=O)Cc2ccsc2)cc1 | inactive |
| O=C(CCc1ccccc1)NC(c1cccs1)c1cc(Cl)c2cccnc2c1O (configuration not stated) | inactive |

| SMILES | Potency |
| --- | --- |
| O=C(Oc1ccc2ccc(=O)oc2c1)c1ccccc1 | inactive |
| CSc1ccccc1NC(=O)c1cc(-c2cccnc2)nc2ccc(Br)cc12 | 42.3 µM (active) |
| O=[N+]([O-])c1ccc(/C=[N+](\[O-])[C@@H]2CCCC[C@@H]2/[N+]([O-])=C/c2ccc([N+](=O)[O-])o2)o1 | 42.3 µM (active) |
| Cc1ccc(C2C=C(c3ccccc3)Nc3ncnn32)cc1 (configuration not stated) | inactive |
| Cc1cccc(C)c1NC(=O)COC(=O)c1c2c(nc3ccccc13)/C(=C\c1ccc3c(c1)OCO3)CCC2 | inactive |
| Cc1cccc(NC(=O)c2cc(Cl)nc3ccccc23)n1 | inactive |
| CSc1nc(Nc2ccc(F)cc2)cc(-c2ccccc2)n1 | 22.4 µM (active) |
| CCCOc1ccc(C(=O)C(CCC(CNCC)C(=O)c2ccc(OCCC)cc2)CNCC)cc1 (configuration not stated) | 22.4 µM (active) |
| CC(=O)Nc1sc2c(c1C(N)=O)CCN(Cc1ccccc1)C2 | inactive |
| O=[N+]([O-])c1ccc(NN=C(Oc2ccccc2)c2ccc([N+](=O)[O-])cc2)cc1 | inactive |
| Cc1csc(NC(=O)c2cc3c(s2)-c2ccccc2OC3)n1 | inactive |
| COc1ccccc1[C@@H]1C(c2cccc(Cl)c2)=NN(c2ccccc2)[C@H]1C(=O)N1CCOC1=O | inactive |
| CCN(C(=O)COc1cccc2cccnc12)C1CCS(=O)(=O)C1 (configuration not stated) | inactive |
| CC(C)[C@H](NS(=O)(=O)c1ccccc1F)C(=O)NC1CCCCC1 | inactive |
| CCC1(C)Cc2ccccc2-c2ncnc(O)c21 (configuration not stated) | inactive |
| O=C(CC(=O)N/N=C/c1ccc(C(=O)O)cc1)NCCc1ccccc1 | inactive |
| O=C1Nc2cc(C(=O)N3CCC(N4CCCCC4)CC3)ccc2S/C1=C\c1ccccc1 | 39.8 µM (active) |
| Cc1cc(-c2nnc(S)n2/N=C/C(Br)=C/c2ccccc2)[nH]n1 | 14.1 µM (active) |
| O=C(Oc1ccc(Cl)c2cccnc12)c1cccnc1 | inactive |
| O=C1[C@H](Cc2ccccc2)NCC=CC[C@@H](c2ccc(Cl)cc2)N1Cc1ccc(Cl)cc1 | 28.2 µM (active) |
| COc1ccc(Nc2ncc(F)c(N3CCOCC3)n2)cc1 | inactive |
| C=CCNc1nnc(SC2CC(=O)N(c3ccc(OC)cc3)C2=O)s1 (configuration not stated) | 39.8 µM (active) |

| SMILES | Potency |
| --- | --- |
| COC(=O)CCCC(=O)NC1CCCc2c1cnn2-c1ccc(F)cc1F (configuration not stated) | inactive |
| COc1cc(OC)c(-c2cc(C(=O)NCc3ccc(F)cc3)c3c(-c4ccccc4)[nH]nc3n2)cc1OC | 44.7 µM (active) |
| N#CCc1nc(C(c2ccccc2)c2ccccc2)no1 | inactive |
| CCN(C(=O)COC(=O)CCS(=O)(=O)c1ccccc1)c1c(N)n(Cc2ccccc2)c(=O)[nH]c1=O | inactive |
| OC(CN1CCOCC1)(c1ccccc1)c1ccccn1 (configuration not stated) | inactive |
| Nc1c(C(=O)NCCN2CCOCC2)c2nc3ccccc3nc2n1-c1cccc(F)c1 | inactive |
| COCCCn1c(=O)/c(=C/c2ccccc2OC(C)C)s/c1=C(\C#N)C(=O)Nc1ccc(C(=O)O)cc1 | inactive |
| C[C@H](CO)N1C[C@H](C)[C@@H](CN(C)S(=O)(=O)c2ccc(-c3ccccc3)cc2)OCc2cn(nn2)CCCC1=O | inactive |
| CCOc1ccc(N2C(=O)/C(=C\NNc3nnc(C)c(O)n3)c3ccccc3C2=O)cc1 | inactive |
| CCOC(=O)Nc1ccc2c3c(cccc13)-c1ccccc1-2 | inactive |
| O=C(C1CCCCC1)N1C[C@@H](n2cc(-c3ccc(F)cc3)nn2)[C@H](O)C[C@@H]1c1ccc(Cl)cc1 | 22.4 µM (active) |
| O=C(Nc1ncccn1)c1cccc(Cl)c1 | inactive |
| CCCCNC(=O)c1cc2c(=O)n3cccc(C)c3nc2n(Cc2ccccc2)c1=N | inactive |
| O=C(N/N=C\c1c(O)ccc2ccccc12)c1cncc(Br)c1 | inactive |
| CC(=O)n1cc(N(C(=O)CCl)c2ccccc2)c2ccccc21 | 22.4 µM (active) |
| COc1ccc(/C=C/C(=O)c2ccccc2)cc1Cn1nnc2ccccc21 | 39.8 µM (active) |
| O=C(/C=C/Nc1ccc(S(=O)(=O)Nc2ncccn2)cc1)c1ccc(Cl)c(Cl)c1 | inactive |
| CCOc1cc(CNC(C)(C)CO)cc(Br)c1OCc1ccc(Cl)cc1Cl | 39.8 µM (active) |
| CCOc1ccc2nc(NCCNC(=O)c3cc(OC)c(OC)c(OC)c3)c(C#N)cc2c1 | inactive |
